Results on 44 compounds are retold here after the antibiotic and cytotoxicity screens of Wong et al. (2023).

Among all 39,000 compounds or so, about 3,300 (8.5%) were called active. Only a selection was taken, and actives are over-represented in it overall.

In the assay the test system is HepG2. As to the kind of experiment: cytotoxicity call (relative viability < 0.9). To be noted: 10 µM.
Consider `C[C@H]1CN([C@@H](C)CO)C(=O)CCCn2nncc2CO[C@H]1CN(C)C(=O)Nc1ccc(C(F)(F)F)cc1`, for which the cytotoxicity call is “inactive”.

With `C[C@H](CO)N1C[C@H](C)[C@@H](CN(C)Cc2ccc(Cl)c(Cl)c2)Oc2ccc(NC(=O)Nc3ccccc3)cc2CC1=O`, the cytotoxicity call was “inactive”. With `C[C@@H]1CCCCO[C@@H](CN(C)CC2CC2)[C@H](C)CN([C@H](C)CO)C(=O)c2cc(NC(=O)Nc3cccc4ccccc34)ccc2O1` the entry was “inactive”; with `C[C@H]1CN([C@@H](C)CO)C(=O)c2c(c3ccccc3n2C)-c2ccccc2CO[C@@H]1CN(C)Cc1ccccc1`, “inactive”. For `CN1CCN(C(=O)C[C@@H]2CC[C@@H]3[C@H](COC[C@@H](O)CN3S(=O)(=O)c3cccc(Cl)c3)O2)CC1` the value was “inactive”. With `CN1C(=O)c2cc(NC(=O)c3cccs3)ccc2OC[C@H]2O[C@@H](CC(=O)NCCN3CCCCC3)CC[C@@H]21` the entry was “inactive”; with `CN1C(=O)c2cc(NC(=O)Cc3cccs3)ccc2OC[C@@H]2O[C@H](CC(=O)NCc3ccc(-c4ccccc4)cc3)CC[C@@H]21`, “active”. `COc1ccc(CN2C[C@@H](C)[C@@H](OC)CN(C)C(=O)c3cc(NC(=O)c4nc5ccccc5s4)ccc3OC[C@@H]2C)cc1`: the cytotoxicity call is “inactive”. `CN1N=C(C(N)=O)CCC1=O`: the cytotoxicity call is “inactive”. For the compound `C[C@@H]1CN([C@@H](C)CO)C(=O)c2cccc(NS(=O)(=O)c3ccccc3)c2O[C@@H]1CN(C)S(C)(=O)=O`, the cytotoxicity call was “inactive”.

`[O-][NH2+]N(CCO)CCO`: the cytotoxicity call is “inactive”. Regarding `C[C@H](CO)N1C[C@H](C)[C@@H](CN(C)C(=O)Nc2ccccc2C(F)(F)F)OCc2cnnn2CCCC1=O`, the cytotoxicity call was “inactive”. For `C[C@@H]1CN([C@@H](C)CO)C(=O)Cc2cc(NS(=O)(=O)c3ccc(Cl)cc3)ccc2O[C@H]1CN(C)Cc1ccc(Oc2ccccc2)cc1` the value was “active”. As for `Cc1noc(C)c1S(=O)(=O)Nc1ccc2c(c1)C(=O)N([C@H](C)CO)C[C@@H](C)[C@H](CN(C)CC1CC1)O2`, the cytotoxicity call is “inactive”. For `C[C@@H]1CCCCO[C@@H](CN(C)Cc2ccc(Cl)c(Cl)c2)[C@H](C)CN([C@H](C)CO)C(=O)c2cc(NC(=O)Cc3ccccc3)ccc2O1` the value was “inactive”; for `C[C@H](CO)N1C[C@H](C)[C@@H](CN(C)Cc2ccccc2)Oc2ccc(NC(=O)Nc3ccc(C(F)(F)F)cc3)cc2C1=O`, “active”. In the case of `CCCNC(=O)Nc1ccc2c(c1)C(=O)N(C)C[C@@H](OC)[C@@H](C)CN(Cc1ccc(-c3ccccn3)cc1)[C@H](C)CO2`, the cytotoxicity call was “inactive”. As for `CC(C)(C)[S@@](=O)N1Cc2cc(C(=O)N3CCCCC3)nc(-c3cccc(-c4cccc(C#N)c4)c3)c2[C@H]1CCO`, the cytotoxicity call was “inactive”. Take `C[C@@H]1CN([C@@H](C)CO)S(=O)(=O)c2ccc(C#CC3CC3)cc2O[C@H]1CN(C)Cc1ccc(F)cc1`: the cytotoxicity call is “inactive”.

Turning to `C[C@@H]1CN([C@H](C)CO)C(=O)c2cc(NC(=O)Nc3ccccc3)ccc2O[C@@H]1CN(C)CC1CCCCC1`, the cytotoxicity call is “inactive”.

Turning to `C[C@@H]1CCCCO[C@@H](CN(C)Cc2ccc3c(c2)OCO3)[C@@H](C)CN([C@@H](C)CO)C(=O)c2cc(NC(=O)Nc3ccc4c(c3)OCO4)ccc2O1`, the cytotoxicity call was “active”.

Turning to `O=c1[nH]c(=O)n(C2CC(O)C(CO)O2)cc1C(F)(F)F` (centres undefined), the cytotoxicity call is “inactive”. For `O=C(CCCCCC(=O)N/N=C/[C@H](O)[C@H](O)[C@@H](O)[C@@H](O)CO)NO` the value was “inactive”.

Consider `C[C@@H]1CCCCO[C@@H](CN(C)C(=O)Nc2ccc(C(F)(F)F)cc2)[C@@H](C)CN([C@H](C)CO)C(=O)c2cc(N(C)C)ccc2O1`, for which the cytotoxicity call was “inactive”.

Consider `C[C@H](CO)N1C[C@H](C)[C@@H](CN(C)S(=O)(=O)c2cn(C)cn2)Oc2ccc(NS(=O)(=O)c3ccc(F)cc3)cc2C1=O`, for which the cytotoxicity call is “inactive”. Turning to `COc1cc(OC)nc([C@@H](NC(=O)C2CCN(Cc3ccc(Oc4ccccc4)cc3)CC2)c2ccccc2C)n1`, the cytotoxicity call is “active”. For `CN(C)CCCCNC(=O)[C@@H]1C[C@@H]2C(=O)N[C@@H](CCCC[N+](C)(C)C)C(=O)N2[C@@H]1c1ccc(O)cc1` the value was “inactive”; for `C[C@H]1CN([C@@H](C)CO)C(=O)c2cc(NC(=O)CCCCCC(=O)Nc3ccccc3N)ccc2O[C@H]1CN(C)C(=O)Nc1ccc(C(F)(F)F)cc1`, “active”; for `C[C@@H]1CN([C@H](C)CO)C(=O)Cc2cc(NC(=O)c3ccncc3)ccc2O[C@H]1CN(C)Cc1ccc(C(=O)O)cc1`, “inactive”. With `O=C(C[C@H]1CC[C@@H]2[C@H](COC[C@@H](O)CN2S(=O)(=O)c2ccccc2)O1)N[C@@H]1CCN(Cc2ccccc2)C1` the entry was “inactive”; with `CC(C)C1=CC2=CCC3C(C)(C(=O)O)CCCC3(C)C2CC1` (centres undefined), “inactive”. For the compound `CCCCc1ccc(CC(=O)O)cc1`, the cytotoxicity call was “active”. In the case of `C[C@H]1CN([C@@H](C)CO)C(=O)Cc2cc(NS(=O)(=O)c3ccc(Cl)cc3)ccc2O[C@@H]1CN(C)Cc1ccc(-c2ccccc2)cc1`, the cytotoxicity call is “inactive”. For `COc1cccc(S(=O)(=O)N2C[C@@H](O)COC[C@@H]3O[C@@H](CC(=O)N4CCOCC4)CC[C@H]32)c1` the value was “inactive”; for `Cc1ccccc1S(=O)(=O)N(C)C[C@@H]1Oc2ccc(NC(=O)Nc3ccc(Cl)c(Cl)c3)cc2CC(=O)N([C@@H](C)CO)C[C@@H]1C`, “active”; for `C[C@@H]1CCCCO[C@@H](CN(C)Cc2ccc3c(c2)OCO3)[C@H](C)CN([C@@H](C)CO)C(=O)c2cc(NC(=O)Nc3ccc4c(c3)OCO4)ccc2O1`, “inactive”.

For `C[C@H]1CN([C@@H](C)CO)C(=O)c2cccc(NC(=O)c3cnccn3)c2O[C@H]1CN(C)S(=O)(=O)c1ccc(F)cc1`, the cytotoxicity call is “inactive”.

For `CC(=O)NCC(=O)N1Cc2nccn2C[C@H](Cn2nc(C)nc2C)C1`, the cytotoxicity call was “inactive”. `C[C@H](CO)N1C[C@H](C)[C@@H](CN(C)Cc2ccc(C(F)(F)F)cc2)OCCCC[C@H](C)Oc2ccc(NS(=O)(=O)c3ccc(Cl)cc3)cc2C1=O`: the cytotoxicity call was “inactive”.

For the compound `CC(C)NC(=O)Nc1ccc2c(c1)C(=O)N([C@@H](C)CO)C[C@H](C)[C@@H](CN(C)S(C)(=O)=O)OCCCC[C@H](C)O2`, the cytotoxicity call was “inactive”. With `COC(=O)[C@@H](NC(=O)Cn1cc(C(=O)NO)nn1)c1ccccc1`, the cytotoxicity call is “active”.

Take `C[C@@H]1CN([C@H](C)CO)C(=O)c2cc(NC(=O)CCCN(C)C)ccc2O[C@H]1CN(C)Cc1ccc(Oc2ccccc2)cc1`: the cytotoxicity call is “active”. With `CCOC(=O)N(C)C[C@@H]1OCc2cn(nn2)CCCC(=O)N([C@H](C)CO)C[C@@H]1C` the entry was “inactive”. Turning to `CCC(=O)N1C[C@]2(CN(C2)C(=O)CN2CCOCC2)c2c([nH]c3cc(ccc23)OC)[C@H]1CO`, the cytotoxicity call is “inactive”.
